# Measurements from the supplement of paper PMC9135407.
# Values joined by “and” are separate entries in the source; they are usually repeats but may differ in a detail not shown here. Equal entries are not always repeated. Out of some 5,800 compounds screened, about 620 (11%) showed activity. This is one part of a sample in which actives are shown more often than they occur. Unmarked numbers belong to inactive results.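 How the source made its calls: active = score above a cut-off or among the top three wells of a plate; in these data no inactive exceeds 0.85.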
# Test system: primary human hepatic stellate cells (donor 1)
# Assay: scaled lipid accumulation score (0 = DMSO-like, 1 = nortriptyline-like); higher = stronger HSC inactivation (lipid re-accumulation), active = hit call of the paper
# Conditions: 48 h
# [1] = library stock concentration: 3.33 mM
# [2] = library stock concentration: 10 mM
# [3] = library stock concentration: 1 mM
smiles,measurement,setting,value
CN(C)C(=O)c1ccc(S(=O)(=O)c2ccc(NC(=O)C(C)(O)C(F)(F)F)c(Cl)c2)cc1 (stereo not drawn),scaled lipid accumulation score,[1],≤ -0.009
same,scaled lipid accumulation score,[2],≤ 0
"CCCC/C=C/C=C/C=C\CCCCCCCC(=O)O [9(Z),11(E),13(E)-Octadecatrienoic Acid]",scaled lipid accumulation score,[3],≤ 0
O=C1Nc2ccc(-c3cccnc3)cc2/C1=C/c1ccc[nH]1 [JAK3 Inhibitor VI],scaled lipid accumulation score,[1],≤ 0
Cc1ccc(NC(=O)Nc2cc(C(F)(F)F)ccc2F)cc1Nc1ccc2c(c1)NC(=O)C2=Cc1ccc[nH]1,scaled lipid accumulation score,library stock concentration: 2 mM,1.14 (active)
same,scaled lipid accumulation score,[2],1.61 (active)
Cc1ccc(NC(=O)Nc2cc(C(F)(F)F)ccc2F)cc1Nc1ccc2c(c1)NC(=O)/C2=C\c1ccc[nH]1,scaled lipid accumulation score,library stock concentration: 80 uM,0.038
same,scaled lipid accumulation score,library stock concentration: 400 uM,0.353
"CCCCc1c(-c2ccc(OC)cc2)[nH]c2nccnc12 [Aloisine, RP106]",scaled lipid accumulation score,[1],0.036
N#C/C(=C(/N)Sc1ccccc1N)c1cccc(C(O)c2ccncc2)c1 (stereo not drawn) [MEK Inhibitor I],scaled lipid accumulation score,[1],≤ 0
OCCN1CCN(CCCN2c3ccccc3Sc3ccc(Cl)cc32)CC1,scaled lipid accumulation score,[2],0.962 (active)
NC(=O)N1c2ccccc2C=Cc2ccccc21 [Carbamazepine],scaled lipid accumulation score,,≤ 0
same,scaled lipid accumulation score,[1],0.025
same,scaled lipid accumulation score,[2],≤ 0 and 0.28
OCCN1CCN(CCCN2c3ccccc3Sc3ccc(Cl)cc32)CC1 [Perphenazine] [listing 1 of 2 here],scaled lipid accumulation score,,0.75
same,scaled lipid accumulation score,library stock concentration: 5 mM,0.605
same,scaled lipid accumulation score,[2],0.329
OCCN1CCN(CCCN2c3ccccc3Sc3ccc(Cl)cc32)CC1 [Perphenazine] [listing 2 of 2 here],scaled lipid accumulation score,[2],0.916 (active)
CN1CCN(CCCN2c3ccccc3Sc3ccc(Cl)cc32)CC1 [Prochlorperazine edisylate],scaled lipid accumulation score,library stock concentration: 3.5 mM,0.713
same,scaled lipid accumulation score,[2],0.523
Cl.Cl.OCCN1CCN(CCCN2c3ccccc3C=Cc3ccccc32)CC1 [Opipramol dihydrochloride],scaled lipid accumulation score,[2],0.885 (active)
NC(=O)N1c2ccccc2C=Cc2ccccc21,scaled lipid accumulation score,[2],≤ 0
CN1CCN(CCCN2c3ccccc3Sc3ccc(Cl)cc32)CC1 [Prochlorperazine dimaleate],scaled lipid accumulation score,,0.696
same,scaled lipid accumulation score,[2],0.815
CCCCC[C@](C)(O)/C=C/[C@H]1C(=O)C[C@H](O)[C@@H]1C/C=C\CCCC(=O)O [15(S)-15-methyl Prostaglandin D2],scaled lipid accumulation score,[3],≤ 0
COC1CCC(C(=O)c2ccc3nc4c(cc3c2)CCCO4)CC1 (stereo not drawn),scaled lipid accumulation score,[2],≤ -0.001
NCC(O)c1ccc(O)c(O)c1 (stereo not drawn),scaled lipid accumulation score,[2],≤ 0
COC(=O)/C=C/c1cccc(N(Cc2ccc(-c3ccc(N(C)C)cc3)cc2)C(=O)C2CCCCC2)c1 [Fexaramine],scaled lipid accumulation score,[2],0.006
